# Measurements taken from PubChem BioAssay (EPA / NIEHS).
# The source holds several records for some structures; these can differ, active in one and inactive in another. Calls of active or inactive are those of the source. Rule for the calls: active = hit-call score of the fitted dose curve at least 0.9, where 1 is the maximum; inactive = score below 0.9.
# Assays:
# [1] = read-out: Tissue Factor, F3 (gene 2152); test: BSK_CASM3C_TissueFactor: BioMAP Diversity Plus: CASM3C Assay for Tissue Factor Biomarker Activity (AID 2283052); conditions: primary human coronary artery smooth muscle cells; actives raise or lower the signal;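 note: cell surface tissue factor protein level read by ELISA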
# [2] = read-out: Interferon-gamma inducible Protein 10 (IP10), CXCL10 (gene 3627); test: BSK_hDFCGF_IP10: BioMAP Diversity Plus: hDFCGF Assay for Interferon-gamma inducible Protein 10 (IP10) Biomarker Activity (AID 2283053); conditions: primary human foreskin fibroblasts; actives raise or lower the signal
# In short: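 ELISA quantification of IP-10 after a 24 h chemical exposure of human dermal foreskin fibroblast primary cultures. Both increases and decreases versus DMSO fitted.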
# [3] = read-out: Urokinase-type plasminogen activator receptor (uPAR), PLAUR (gene 5329); test: BSK_CASM3C_uPAR: BioMAP Diversity Plus: CASM3C Assay for Urokinase-type plasminogen activator receptor (uPAR) Biomarker Activity (AID 2283054); conditions: primary human coronary artery smooth muscle cells; actives raise or lower the signal;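 note: cell-surface uPAR protein level quantified by ELISA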
# [4] = read-out: Vascular cell adhesion molecule 1 (VCAM1), VCAM1 (gene 7412); test: BSK_CASM3C_VCAM1: BioMAP Diversity Plus: CASM3C Assay for Vascular cell adhesion molecule 1 (VCAM1) Biomarker Activity (AID 2283055); conditions: primary human coronary artery smooth muscle cells; actives raise or lower the signal;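 note: VCAM-1 protein level quantified by ELISA on the cells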
# [5] = read-out: Collagen III, COL3A1 (gene 1281); test: BSK_hDFCGF_CollagenIII: BioMAP Diversity Plus: hDFCGF Assay for Collagen III Biomarker Activity (AID 2283056); conditions: primary human foreskin fibroblasts; actives raise or lower the signal
# In short: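 Human foreskin fibroblast primary cultures sampled 24 h after dosing; Collagen III quantified by ELISA. Signal fitted bidirectionally against DMSO baseline.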
# [6] = read-out: Epidermal growth factor receptor (EGFR), EGFR (gene 1956); test: BSK_hDFCGF_EGFR: BioMAP Diversity Plus: hDFCGF Assay for Epidermal growth factor receptor (EGFR) Biomarker Activity (AID 2283057); conditions: primary human foreskin fibroblasts; actives raise or lower the signal
# In short: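 EGFR levels by ELISA in human dermal fibroblast cultures, 24 h post-treatment, fitted bidirectionally versus DMSO. Parallel wells stained with sulforhodamine B to detect overt cytotoxicity.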
# [7] = read-out: Interleukin-8 (IL8), CXCL8 (gene 3576); test: BSK_hDFCGF_IL8: BioMAP Diversity Plus: hDFCGF Assay for Interleukin-8 (IL8) Biomarker Activity (AID 2283058); conditions: primary human foreskin fibroblasts; actives raise or lower the signal
# In short: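 Primary human foreskin fibroblasts (hDFCGF system) dosed with chemical; IL-8 measured by ELISA 24 hours later. Bidirectional curve fitting relative to DMSO baseline; cytotoxicity tracked in parallel cultures by SRB total protein staining.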
# [8] = BSK_hDFCGF_Proliferation: Cell Proliferation Assessment in the BioMAP Diversity Plus: hDFCGF Assay (AID 2283059); conditions: primary human foreskin fibroblasts;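 note: curves fitted for both rise and fall of signal versus DMSO baseline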
# In short: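 Steps: dose primary human dermal fibroblasts (foreskin); […] fix in 10% TCA; stain with 0.1% SRB; read 560 nm; fit gain or loss of signal against DMSO.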
# [9] = read-out: Macrophage colony-stimulating factor (MCSF), CSF1 (gene 1435); test: BSK_hDFCGF_MCSF: BioMAP Diversity Plus: hDFCGF Assay for Macrophage colony-stimulating factor (MCSF) Biomarker Activity (AID 2283060); conditions: primary human foreskin fibroblasts; actives raise or lower the signal
# In short: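 Human foreskin fibroblast primary cultures; M-CSF measured by ELISA 24 hours after chemical dosing. Bidirectional fitting relative to DMSO, with overt cytotoxicity tracked by parallel SRB total-protein staining (0.1% SRB, 10% TCA fixation, 560 nm).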
# [10] = BSK_hDFCGF_SRB: Viability Assessment in the BioMAP Diversity Plus: hDFCGF Assay (AID 2283061); conditions: primary human foreskin fibroblasts;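 note: cells exposed to compound for 24 h before the read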
# In short: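 Human foreskin fibroblasts in 96-well plates were treated 24 h. Total protein was measured by 0.1% SRB staining after 10% TCA fixation, read at 560 nm. Data were fitted bidirectionally against DMSO.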
# [11] = read-out: TIMP metallopeptidase inhibitor 1 (TIMP1), TIMP1 (gene 7076); test: BSK_hDFCGF_TIMP1: BioMAP Diversity Plus: hDFCGF Assay for TIMP metallopeptidase inhibitor 1 (TIMP1) Biomarker Activity (AID 2283062); conditions: primary human foreskin fibroblasts; actives raise or lower the signal
# In short: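 Human foreskin fibroblast primary cultures dosed for 24 h; secreted/surface TIMP-1 quantified by ELISA. Bidirectional curve fitting against DMSO baseline; cytotoxicity tracked in parallel cultures by SRB total-protein staining.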
# [12] = read-out: Monokine induced gamma interferon (MIG), CXCL9 (gene 4283); test: BSK_hDFCGF_MIG: BioMAP Diversity Plus: hDFCGF Assay for Monokine induced gamma interferon (MIG) Biomarker Activity (AID 2283063); conditions: primary human foreskin fibroblasts; actives raise or lower the signal
# In short: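 MIG/CXCL9 measured by ELISA 24 h after dosing primary human skin fibroblasts. Activity fitted in both directions against DMSO controls. Cytotoxicity was checked in parallel cultures by SRB staining read at 560 nm.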
# [13] = read-out: Matrix Metallopeptidase 1 (MMP1), MMP1 (gene 4312); test: BSK_hDFCGF_MMP1: BioMAP Diversity Plus: hDFCGF Assay for Matrix Metallopeptidase 1 (MMP1) Biomarker Activity (AID 2283064); conditions: primary human foreskin fibroblasts; actives raise or lower the signal
# In short: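 Human foreskin fibroblasts exposed to chemical for 24 h; MMP1 detected by ELISA, with DMSO as baseline for bidirectional fitting.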
# [14] = read-out: Vascular cell adhesion molecule 1 (VCAM1), VCAM1 (gene 7412); test: BSK_hDFCGF_VCAM1: BioMAP Diversity Plus: hDFCGF Assay for Vascular cell adhesion molecule 1 (VCAM1) Biomarker Activity (AID 2283065); conditions: primary human foreskin fibroblasts; actives raise or lower the signal;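 for AC50: VCAM-1 protein level quantified by ELISA after 24 h chemical exposure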
# In short: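 Human foreskin fibroblast primary cells dosed with chemical, VCAM-1 measured by ELISA at 24 h. Bidirectional curve fitting relative to DMSO as negative control/baseline.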
# [15] = read-out: Plasminogen activator inhibitor-1 (PAI1), SERPINE1 (gene 5054); test: BSK_hDFCGF_PAI1: BioMAP Diversity Plus: hDFCGF Assay for Plasminogen activator inhibitor-1 (PAI1) Biomarker Activity (AID 2283066); conditions: primary human foreskin fibroblasts; actives raise or lower the signal
# In short: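 PAI-1 levels in human dermal foreskin fibroblasts were quantified by ELISA 24 h after dosing, with gain or loss analysed against DMSO. Overt cytotoxicity was checked by sulforhodamine B total-protein staining in parallel cultures.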
# [16] = read-out: Intercellular Adhesion Molecule 1 (ICAM1), ICAM1 (gene 3383); test: BSK_KF3CT_ICAM1: BioMAP Diversity Plus: KF3CT Assay for Intercellular Adhesion Molecule 1 (ICAM1) Biomarker Activity (AID 2283067); conditions: primary human keratinocytes with fibroblasts; actives raise or lower the signal
# In short: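 Human keratinocyte–foreskin fibroblast co-culture was treated for 24 h. Cell-surface ICAM-1 was quantified by ELISA, fitted bidirectionally relative to DMSO. Cytotoxicity was checked in parallel cultures by SRB total-protein staining.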
# [17] = read-out: Interferon-gamma inducible Protein 10 (IP10), CXCL10 (gene 3627); test: BSK_KF3CT_IP10: BioMAP Diversity Plus: KF3CT Assay for Interferon-gamma inducible Protein 10 (IP10) Biomarker Activity (AID 2283068); conditions: primary human keratinocytes with fibroblasts; actives raise or lower the signal
# In short: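 KF3CT co-culture (keratinocytes + foreskin fibroblasts), 24 h compound, IP-10 by ELISA; bidirectional fit vs DMSO baseline.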
# [18] = BSK_KF3CT_SRB: Viability Assessment in the BioMAP Diversity Plus: KF3CT Assay (AID 2283069); conditions: primary human keratinocytes with fibroblasts;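 note: read 24 h after compound addition; fitted for both signal gain and loss against DMSO baseline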
# In short: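 Overt cytotoxicity is assessed as total protein by sulforhodamine B staining in parallel human skin co-cultures at 24 h after dosing. DMSO serves as negative control and baseline.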
# [19] = read-out: Interleukin-1 alpha (IL1a), IL1A (gene 3552); test: BSK_KF3CT_IL1a: BioMAP Diversity Plus: KF3CT Assay for Interleukin-1 alpha (IL1a) Biomarker Activity (AID 2283070); conditions: primary human keratinocytes with fibroblasts; actives raise or lower the signal
# In short: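 Readout is IL-1a level by ELISA, compared bidirectionally with DMSO as baseline. Cells: human keratinocytes co-cultured with foreskin fibroblasts, harvested 24 h post-dose.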
# [20] = read-out: TIMP metallopeptidase inhibitor 2 (TIMP2), TIMP2 (gene 7077); test: BSK_KF3CT_TIMP2: BioMAP Diversity Plus: KF3CT Assay for TIMP metallopeptidase inhibitor 2 (TIMP2) Biomarker Activity (AID 2283071); conditions: primary human keratinocytes with fibroblasts; actives raise or lower the signal
# In short: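 TIMP-2 measured by ELISA at 24 h in human keratinocyte/fibroblast primary co-cultures exposed to chemicals. Both increases and decreases were fitted against DMSO. Parallel cultures were stained with SRB for total protein as an overt-cytotoxicity check.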
smiles,measurement,setting,value
Cc1cc(Cl)ccc1OC(C)C(=O)O (stereo unspecified),outcome,[1],inactive
same,outcome,[2],inactive
same,outcome,[3],inactive
same,outcome,[4],inactive
same,outcome,[5],inactive
same,outcome,[6],inactive
same,outcome,[7],inactive
same,outcome,[8],inactive
same,outcome,[9],inactive
same,outcome,[10],inactive
same,outcome,[11],inactive
same,outcome,[12],inactive
same,outcome,[13],inactive
same,outcome,[14],inactive
same,outcome,[15],inactive
same,outcome,[16],inactive
same,outcome,[17],inactive
same,outcome,[18],inactive
same,outcome,[19],inactive
CC1(C)[C@H](C(=O)O[C@H](C#N)c2cccc(Oc3ccccc3)c2)[C@@H]1/C=C(\Cl)C(F)(F)F,outcome,[1],inactive
same,outcome,[2],inactive
same,outcome,[3],inactive
same,outcome,[4],inactive
same,AC50,[5],9.08 µM (active)
same,outcome,[5],inactive
same,outcome,[6],inactive
same,outcome,[7],inactive
same,AC50,[8],7.37 µM (active)
same,outcome,[8],inactive
same,outcome,[9],inactive
same,outcome,[10],inactive
same,outcome,[11],inactive
same,outcome,[12],inactive
same,AC50,[13],0.0141 µM (active)
same,outcome,[13],inactive
same,outcome,[15],inactive
same,outcome,[17],inactive
same,outcome,[19],inactive
CCOC(=O)C(SP(=S)(OC)OC)c1ccccc1 (stereo unspecified),AC50,[1],3.97 µM (active)
same,outcome,[2],inactive
same,outcome,[3],inactive
same,AC50,[4],20 µM (active)
same,AC50,[5],10.2 µM (active)
same,outcome,[6],inactive
same,outcome,[7],inactive
same,AC50,[8],26.4 µM (active)
same,AC50,[9],7.09 µM (active)
same,outcome,[10],inactive
same,outcome,[11],inactive
same,outcome,[12],inactive
same,outcome,[13],inactive
same,outcome,[15],inactive
same,outcome,[17],inactive
same,outcome,[19],inactive
CN(C)C(=S)S,outcome,[1],inactive
same,AC50,[2],18 µM (active)
same,outcome,[3],inactive
same,outcome,[4],inactive
same,AC50,[5],3.97 µM (active)
same,outcome,[6],inactive
same,AC50,[7],30.9 µM (active)
same,AC50,[9],14.2 µM (active)
same,AC50,[10],27.1 µM (active)
same,AC50,[11],13 µM (active)
same,AC50,[12],21.6 µM (active)
same,AC50,[13],36.9 µM (active)
same,AC50,[14],11.2 µM (active)
same,AC50,[15],33.6 µM (active)
same,outcome,[17],inactive
same,outcome,[18],inactive
same,outcome,[19],inactive
same,outcome,[20],inactive
CC(C)(C)c1cc([N+](=O)[O-])cc(C(C)(C)C)c1O,outcome,[1],inactive
same,outcome,[2],inactive
same,AC50,[3],11.8 µM (active)
same,outcome,[4],inactive
same,outcome,[5],inactive
same,outcome,[6],inactive
same,outcome,[7],inactive
same,outcome,[8],inactive
same,outcome,[9],inactive
same,outcome,[10],inactive
same,outcome,[11],inactive
same,outcome,[12],inactive
same,outcome,[13],inactive
same,outcome,[15],inactive
same,AC50,[17],0.0652 µM (active)
same,outcome,[19],inactive
same,AC50,[20],20 µM (active)
COCC(=O)N(c1c(C)cccc1C)[C@H](C)C(=O)OC,outcome,[1],inactive
same,outcome,[2],inactive
same,outcome,[3],inactive
same,outcome,[4],inactive
same,outcome,[5],inactive
same,outcome,[6],inactive
same,outcome,[7],inactive
same,outcome,[8],inactive
same,outcome,[9],inactive
same,outcome,[10],inactive
same,outcome,[11],inactive
same,outcome,[12],inactive
same,outcome,[13],inactive
same,outcome,[15],inactive
same,outcome,[16],inactive
same,outcome,[17],inactive
same,outcome,[19],inactive
